Laboratory results: the supplement of paper PMC9694430

Experiments:
Assay in all cases: thermal shift delta Tm vs DMSO control; higher = stronger stabilization (binding)
Conditions in all cases: 12.5 µM; protein concentration 2 µM
[1] = tested on: LOC_OS01G57100-cb003
How it was run: (§1)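 Rice kinase domain constructs, made in E. coli and purified, were placed in 96-well plates at 2 μM in 19.5 μl of 100 mM potassium phosphate pH 7.5, 150 mM NaCl, 10% glycerol and 5 × SYPRO Orange, with compound in DMSO. A temperature ramp from 25°C to 95°C at 0.05°C/s was used for differential scanning fluorimetry. The melting temperature shift is a triplicate mean compared with DMSO-only protein, derived from Boltzmann fits.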

[2] = tested on: LOC_OS01G60330-cb001
How it was run: as §1

[3] = tested on: LOC_OS01G60700-cb002
How it was run: as §1

[4] = tested on: LOC_OS01G63280-cb003
How it was run: as §1

[5] = tested on: LOC_OS01G67340-cb003
How it was run: as §1

[6] = tested on: LOC_OS01G70970-cb002
How it was run: as §1

[7] = tested on: LOC_OS02G07810-cb001
How it was run: as §1

[8] = tested on: LOC_OS02G08530-cb003
How it was run: as §1

[9] = tested on: LOC_OS02G14120-cb001
How it was run: as §1

[10] = tested on: LOC_OS02G17970-cb001
How it was run: as §1

[11] = tested on: LOC_OS02G45750-cb003
How it was run: as §1

[12] = tested on: LOC_OS02G54510-cb004
How it was run: as §1

[13] = tested on: LOC_OS03G04050-cb001
How it was run: as §1

[14] = tested on: LOC_OS03G12390-cb001
How it was run: as §1

[15] = tested on: LOC_OS03G27990-cb004
How it was run: as §1

[16] = tested on: LOC_OS03G50450-cb001
How it was run: as §1

[17] = tested on: LOC_OS03G50810-cb003
How it was run: as §1

[18] = tested on: LOC_OS04G35114-cb001
How it was run: as §1

[19] = tested on: T1, LOC_OS04G38480-cb003
T1 sequence (whole entry): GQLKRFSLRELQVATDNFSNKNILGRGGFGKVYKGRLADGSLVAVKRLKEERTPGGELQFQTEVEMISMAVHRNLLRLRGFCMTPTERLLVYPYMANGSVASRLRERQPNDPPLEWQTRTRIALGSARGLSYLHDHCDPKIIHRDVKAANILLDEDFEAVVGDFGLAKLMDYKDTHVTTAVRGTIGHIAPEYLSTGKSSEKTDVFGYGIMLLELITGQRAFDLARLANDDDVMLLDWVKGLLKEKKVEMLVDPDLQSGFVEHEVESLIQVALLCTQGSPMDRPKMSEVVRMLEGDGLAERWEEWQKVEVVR
How it was run: as §1

[20] = tested on: T2, LOC_OS04G41100-cb001
T2 sequence (whole entry): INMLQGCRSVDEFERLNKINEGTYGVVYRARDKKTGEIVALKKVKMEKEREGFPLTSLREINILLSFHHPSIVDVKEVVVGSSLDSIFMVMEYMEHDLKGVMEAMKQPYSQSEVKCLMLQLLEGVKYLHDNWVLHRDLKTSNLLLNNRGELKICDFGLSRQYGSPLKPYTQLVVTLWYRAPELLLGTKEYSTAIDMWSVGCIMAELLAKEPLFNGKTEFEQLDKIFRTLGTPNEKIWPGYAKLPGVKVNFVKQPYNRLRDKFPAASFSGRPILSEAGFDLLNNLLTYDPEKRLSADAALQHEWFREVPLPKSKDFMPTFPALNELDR
How it was run: as §1
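Note: purified Escherichia coli-expressed rice kinase domain construct.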

SMILES	thermal shift delta Tm [1]	thermal shift delta Tm [2]	thermal shift delta Tm [3]	thermal shift delta Tm [4]	thermal shift delta Tm [5]	thermal shift delta Tm [6]	thermal shift delta Tm [7]	thermal shift delta Tm [8]	thermal shift delta Tm [9]	thermal shift delta Tm [10]	thermal shift delta Tm [11]	thermal shift delta Tm [12]	thermal shift delta Tm [13]	thermal shift delta Tm [14]	thermal shift delta Tm [15]	thermal shift delta Tm [16]	thermal shift delta Tm [17]	thermal shift delta Tm [18]	thermal shift delta Tm [19]	thermal shift delta Tm [20]
Nc1nc(N)c2nc(-c3cccc(O)c3)c(-c3cccc(O)c3)nc2n1	2.01 °C	3.89 °C	1.27 °C	0.44 °C	-0.24 °C	0.19 °C	1.52 °C	0.91 °C	1.95 °C	1.03 °C	0.83 °C	0.31 °C	0.2 °C	0.79 °C	1.44 °C	0.33 °C	0.34 °C	0.99 °C	1.12 °C	0.63 °C
Cc1ccc(NC(=O)Nc2cc(C(F)(F)F)ccc2F)cc1Nc1ccc2c(c1)NC(=O)/C2=C\c1ccc[nH]1	2.33 °C	1.66 °C	0.91 °C	2.05 °C	1.55 °C	1.83 °C	3.74 °C	-2.7 °C	0.57 °C	1.85 °C	0.48 °C	-0.12 °C	1.3 °C	1.34 °C	0.77 °C	1.31 °C	1.99 °C	-0.61 °C	-1.28 °C	0.8 °C
Cn1c(=O)c(Oc2ccc(F)cc2F)cc2cnc(NC(CCO)CCO)nc21	1.18 °C	0.87 °C	1.45 °C	0.27 °C	0.29 °C	0.4 °C	0.02 °C	1.22 °C	1.36 °C	1 °C	0.76 °C	0.53 °C	0.43 °C	-0.19 °C	0.49 °C	0.26 °C	0.46 °C	0.71 °C	0.93 °C	0.09 °C
Nc1ncnc2c1c(-c1cnc3[nH]ccc3c1)nn2C1CCCC1	1.79 °C	1.57 °C	1.17 °C	4.61 °C	1.58 °C	0.76 °C	1.3 °C	2.67 °C	2.04 °C	0.76 °C	2.27 °C	3.34 °C	0.54 °C	5.27 °C	1.19 °C	0.86 °C	0.88 °C	4.32 °C	1.28 °C	0.51 °C
O=C(NOC[C@H](O)CO)c1ccc(F)c(F)c1Nc1ccc(I)cc1F	0.81 °C	1.22 °C	1.23 °C	0.57 °C	0.04 °C	0.46 °C	1.39 °C	1.15 °C	1.04 °C	0.52 °C	0.77 °C	0.16 °C	0.43 °C	0.47 °C	0.21 °C	0.26 °C	0.28 °C	-0.05 °C	0.76 °C	0.78 °C
Cc1cc(C(=O)NOCCO)c(Nc2ccc(I)cc2F)n(C)c1=O	1.03 °C	0.4 °C	0.64 °C	0.19 °C	-0.42 °C	0.23 °C	0.73 °C	0.29 °C	-0.53 °C	0.08 °C	-0.39 °C	0.03 °C	0.19 °C	-0.3 °C	0.02 °C	1.11 °C	-0.06 °C	0.41 °C	0.64 °C	0.58 °C
Cc1[nH]nc2ccc(-c3cncc(OC[C@@H](N)Cc4ccccc4)c3)cc12	1.88 °C	0.68 °C	1.01 °C	0.26 °C	1.12 °C	0.36 °C	1.05 °C	2.68 °C	3.18 °C	0.41 °C	2.29 °C	0.14 °C	0.35 °C	3.08 °C	0.34 °C	0.59 °C	1.41 °C	1.06 °C	0.62 °C	1.9 °C
O=C(NOCCO)c1ccc2cncn2c1Nc1ccc(I)cc1F	1.19 °C	-0.56 °C	0.86 °C	0.2 °C	-0.68 °C	-0.05 °C	1.14 °C	0.47 °C	-1.25 °C	1.62 °C	0.53 °C	0.01 °C	0.75 °C	-0.37 °C	0.29 °C	-0.24 °C	0.06 °C	-0.73 °C	-1.85 °C	0.39 °C
O=C(Nc1ccc(-c2ccnc(Nc3ccc(N4CCOCC4)cc3)n2)cc1)C1CCCN1 (stereo not given)	0.26 °C	0.51 °C	1.22 °C	0.08 °C	-0.06 °C	0.39 °C	0.59 °C	0.66 °C	3.38 °C	0.54 °C	0.77 °C	0.47 °C	0.4 °C	1.05 °C	0.29 °C	0.37 °C	0.83 °C	2.26 °C	1 °C	0.45 °C
COc1cc2ncnc(Nc3ccc(O)c(Br)c3)c2cc1OC	0.74 °C	0.32 °C	1.72 °C	0.92 °C	0.7 °C	0.81 °C	0.81 °C	1.8 °C	7.45 °C	1.06 °C	1.02 °C	0.71 °C	0.44 °C	4.5 °C	2.33 °C	-0.05 °C	2.28 °C	4.51 °C	2.11 °C	0.46 °C
Cc1cccc(Nc2nc(NC3CCCCC3N)ncc2C(N)=O)c1 (stereo not given)	2.09 °C	1.38 °C	1.44 °C	0.64 °C	2.38 °C	2.39 °C	-0.08 °C	4.25 °C	4.75 °C	0.86 °C	0.65 °C	1.67 °C	0.03 °C	2.43 °C	3.15 °C	4.23 °C	1.34 °C	0.3 °C	1.83 °C	0.73 °C
CNc1nc(Nc2cn(C(C)(C)C#N)nc2C)ncc1C(F)(F)F	1.92 °C	1.38 °C	1.27 °C	0.69 °C	0.49 °C	0.2 °C	0.4 °C	0.86 °C	0.65 °C	1.09 °C	0.99 °C	0.1 °C	0.32 °C	0.28 °C	0.39 °C	0.78 °C	0.62 °C	1.36 °C	1.34 °C	0.22 °C
O=C(/C=C/c1ccc(O)c(O)c1)c1ccc(O)cc1O [Butein]	4.85 °C	7.74 °C	1.12 °C	17.7 °C	7.74 °C	2.95 °C	1.6 °C	1.81 °C	4.14 °C	3.5 °C	2.94 °C	0.39 °C	1.9 °C	3.8 °C	1.75 °C	2.26 °C	2.72 °C	3.66 °C	3.43 °C	2.09 °C
